A short description of assay [1]: CEETOX_H295R_PROG: CeeTox H295R High-throughput Steroidogenesis Assay for Progesterone (PROG) (AID 2283442).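 On AC50: human H295R adrenal cells primed with 10 µM forskolin before dosing; progesterone secreted into medium by H295R cells measured by HPLC-MS/MS.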 The note with it: actives raise or lower the signal. A digest of the protocol:
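Steps: seed H295R cells and let them adhere overnight; prime 48 h with 10 uM forskolin; dose with compound in DMSO at 0.1% final for 48 h; extract medium steroids with MTBE; measure progesterone by LC-MS/MS. MTT viability was run in the same wells.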

Read-out in assay [2]: Fatty acid synthase (Homo sapiens) (UniProt P49327)
The experiment in a line: LTEA_HepaRG_FASN: Life Technologies and Expression Analysis (LTEA) Assay for Fatty Acid Synthase (FASN) using HepaRG (AID 2283448).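 On AC50: differentiated human HepaRG liver cells in serum-free induction medium.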 The note with it: mRNA level, 48 h; actives raise or lower the signal. A digest of the protocol:
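Cells were plated, cultured 48 h, switched to serum-free induction medium, then dosed in duplicate (max 100 uM, half-log dilutions, 0.5% DMSO) for 48 h. RNA was then isolated and FASN quantified by qRT-PCR.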

Read-out in assay [3]: Cyclin D2 (CCND2), CCND2 (gene 894)
The experiment in a line: LTEA_HepaRG_CCND2: Life Technologies and Expression Analysis (LTEA) Assay for Cyclin D2 (CCND2) using HepaRG (AID 2283449). The note with it: mRNA level, 48 h; actives raise or lower the signal. In short, it runs like this:
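CCND2 transcript levels, quantified by qRT-PCR and normalised to three housekeeping genes, were fitted bidirectionally against 0.5% DMSO. HepaRG cultures were dosed 48 h in duplicate with an 8-point half-log series up to 100 uM.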

Read-out in assay [4]: Cyclin Dependent Kinase Inhibitor 1A (CDKN1A), CDKN1A (gene 1026)
The experiment in a line: LTEA_HepaRG_CDKN1A: Life Technologies and Expression Analysis (LTEA) Assay for Cyclin Dependent Kinase Inhibitor 1A (CDKN1A) using HepaRG (AID 2283450). The note with it: mRNA level, 48 h; actives raise or lower the signal. A digest of the protocol:
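Read-out is CDKN1A mRNA by TaqMan qRT-PCR, normalized to three housekeeping genes and fitted in both directions against the DMSO baseline. Human HepaRG cells were treated 48 h with test chemicals up to 100 uM in half-log steps, 0.5% DMSO.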

Read-out in assay [5]: Cyclin D1 (CCND1), CCND1 (gene 595)
The experiment in a line: LTEA_HepaRG_CCND1: Life Technologies and Expression Analysis (LTEA) Assay for Cyclin D1 (CCND1) using HepaRG (AID 2283451). The note with it: mRNA level, 48 h; actives raise or lower the signal. In short, it runs like this:
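HepaRG plated 48 h, medium switched to serum-free induction medium, chemicals added in duplicate (top 100 uM, half-log steps, 0.5% DMSO) for 48 h, cells lysed, RNA measured by TaqMan qRT-PCR.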

Read-out in assay [6]: catalase (CAT), CAT (gene 847)
The experiment in a line: LTEA_HepaRG_CAT: Life Technologies and Expression Analysis (LTEA) Assay for catalase (CAT) using HepaRG (AID 2283452). The note with it: mRNA level, 48 h; actives raise or lower the signal. A digest of the protocol:
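Expression of CAT was quantified by TaqMan qRT-PCR with ACTB/GAPDH/POLR2A normalization after 48 h chemical exposure of HepaRG. Eight-point half-log series, top 100 uM, in 0.5% DMSO; gain or loss fitted against vehicle.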

Read-out in assay [7]: flavin-containing dimethylaniline monooxygenases 3 (FMO3), FMO3 (gene 2328)
The experiment in a line: LTEA_HepaRG_FMO3: Life Technologies and Expression Analysis (LTEA) Assay for flavin-containing dimethylaniline monooxygenases 3 (FMO3) using HepaRG (AID 2283453).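 On AC50: differentiated human HepaRG liver cells in serum-free induction medium.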 The note with it: mRNA level, 48 h; actives raise or lower the signal. A digest of the protocol:
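FMO3 transcript quantified by TaqMan qRT-PCR against three housekeeping genes after 48 h chemical exposure of HepaRG cells. Eight-point half-log series, top 100 uM, 0.5% DMSO vehicle; phenobarbital 1mM induction control; up- or down-regulation fitted.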

Read-out in assay [8]: Cytochrome P450 (CYP1A1), CYP1A1 (gene 1543)
The experiment in a line: LTEA_HepaRG_CYP1A1: Life Technologies and Expression Analysis (LTEA) Assay for Cytochrome P450 (CYP1A1) using HepaRG (AID 2283454). The note with it: mRNA level, 48 h; actives raise or lower the signal. In short, it runs like this: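 HepaRG, 48 h post-plating switched to serum-free induction medium; 8-pt conc-response (top 100 uM, half-log, 0.5% DMSO), duplicates, 48 h. Lysis in RLT, TaqMan qRT-PCR for CYP1A1; gain or loss vs DMSO.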

Read-out in assay [9]: CFLAR gene, CFLAR (gene 8837)
The experiment in a line: LTEA_HepaRG_CFLAR: Life Technologies and Expression Analysis (LTEA) Assay for CFLAR gene using HepaRG (AID 2283455). The note with it: mRNA level, 48 h; actives raise or lower the signal. A digest of the protocol:
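Transcript level by qRT-PCR (normalized to ACTB, GAPDH and POLR2A) after 48 h chemical exposure of HepaRG cells, top concentration 100 uM with half-log steps, 0.5% DMSO vehicle, duplicates; fitted bidirectionally against DMSO baseline.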

Read-out in assay [10]: Forkhead box O1 (FOXO1), FOXO1 (gene 2308)
The experiment in a line: LTEA_HepaRG_FOXO1: Life Technologies and Expression Analysis (LTEA) Assay for Forkhead box O1 (FOXO1) using HepaRG (AID 2283456). The note with it: mRNA level, 48 h; actives raise or lower the signal. In short, it runs like this: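 FOXO1 transcript quantified by qRT-PCR after 48 h chemical exposure (top 100 uM, half-log steps, 0.5% DMSO) of HepaRG cells, housekeeping-normalized (ACTB/GAPDH/POLR2A). Changes fitted in both directions relative to vehicle.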

Read-out in assay [11]: growth arrest and DNA damage 45 (GADD45A), GADD45A (gene 1647)
The experiment in a line: LTEA_HepaRG_GADD45A: Life Technologies and Expression Analysis (LTEA) Assay for growth arrest and DNA damage 45 (GADD45A) using HepaRG (AID 2283458). The note with it: mRNA level, 48 h; actives raise or lower the signal. In short, it runs like this: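 Transcript induction or loss, quantified by TaqMan qRT-PCR against three housekeeping genes, is the read-out. HepaRG cells received chemicals for 48 h across eight half-log concentrations from 100 uM in 0.5% DMSO; gain and loss fitted relative to DMSO.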

Read-out in assay [12]: Forkhead box O3 (FOXO3), FOXO3 (gene 2309)
The experiment in a line: LTEA_HepaRG_FOXO3: Life Technologies and Expression Analysis (LTEA) Assay for Forkhead box O3 (FOXO3) using HepaRG (AID 2283459). The note with it: mRNA level, 48 h; actives raise or lower the signal. A digest of the protocol: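 FOXO3 transcript measured by qRT-PCR (normalized to ACTB, GAPDH, POLR2A) after 48 h exposure of HepaRG cells in serum-free induction medium. Duplicates, eight half-log concentrations up to 100 uM, 0.5% DMSO; gain or loss fitted against DMSO.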

Read-out in assay [13]: ABC Transporter (ABCB1), ABCB1 (gene 5243)
The experiment in a line: LTEA_HepaRG_ABCB1: Life Technologies and Expression Analysis (LTEA) Assay for ABC Transporter (ABCB1) using HepaRG (AID 2283460). The note with it: mRNA level, 48 h; actives raise or lower the signal. A digest of the protocol: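 ABCB1 transcript level measured by TaqMan qRT-PCR against three housekeeping genes after 48 h chemical exposure of differentiated HepaRG cells. Top concentration 100 uM, half-log steps, eight points, 0.5% DMSO vehicle; bidirectional fit relative to DMSO.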

Read-out in assay [14]: growth arrest and DNA damage 45 (GADD45B), GADD45B (gene 4616)
The experiment in a line: LTEA_HepaRG_GADD45B: Life Technologies and Expression Analysis (LTEA) Assay for growth arrest and DNA damage 45 (GADD45B) using HepaRG (AID 2283461). The note with it: mRNA level, 48 h; actives raise or lower the signal. In short, it runs like this: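 HepaRG, ~100,000 cells/well, 48 h plating; serum-free induction medium; cpd 100 uM top, half-log x8, 0.5% DMSO, duplicate, 48 h; lysis in RLT, RNA isolation, qRT-PCR; norm ACTB/GAPDH/POLR2A; bidirectional fit vs DMSO.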

Read-out in assay [15]: ABC Transporter (ABCC3), ABCC3 (gene 8714)
The experiment in a line: LTEA_HepaRG_ABCC3: Life Technologies and Expression Analysis (LTEA) Assay for ABC Transporter (ABCC3) using HepaRG (AID 2283462). The note with it: mRNA level, 48 h; actives raise or lower the signal. A digest of the protocol:
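Human HepaRG, 48 h dosing, 8-pt half-log series from 100 uM, 0.5% DMSO vehicle, duplicates. ABCC3 mRNA by TaqMan qRT-PCR, housekeeping-normalized; bidirectional curve fit vs DMSO.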

Read-out in assay [16]: ABC Transporter (ABCB11), ABCB11 (gene 8647)
The experiment in a line: LTEA_HepaRG_ABCB11: Life Technologies and Expression Analysis (LTEA) Assay for ABC Transporter (ABCB11) using HepaRG (AID 2283463). The note with it: mRNA level, 48 h; actives raise or lower the signal. In short, it runs like this:
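ABCB11 transcript levels quantified by TaqMan qRT-PCR against three housekeeping genes after 48 h chemical exposure of HepaRG cultures. Concentrations up to 100 uM in half-log steps, 0.5% DMSO vehicle; both induction and suppression scored.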

Read-out in assay [17]: Broad substrate specificity ATP-binding cassette transporter ABCG2 (Homo sapiens) (UniProt Q9UNQ0)
The experiment in a line: LTEA_HepaRG_ABCG2: Life Technologies and Expression Analysis (LTEA) Assay for ABC Transporter (ABCG2) using HepaRG (AID 2283465). The note with it: mRNA level, 48 h; actives raise or lower the signal. In short, it runs like this:
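ABCG2 transcript was quantified by TaqMan qRT-PCR against three housekeeping genes in HepaRG cells. Cells were treated in duplicate for 48 h across an 8-point half-log series up to 100 uM, with 0.5% DMSO vehicle. Gain or loss versus DMSO was fit.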

Read-out in assay [18]: ABC Transporter (ABCC2), ABCC2 (gene 1244)
The experiment in a line: LTEA_HepaRG_ABCC2: Life Technologies and Expression Analysis (LTEA) Assay for ABC Transporter (ABCC2) using HepaRG (AID 2283464). The note with it: mRNA level, 48 h; actives raise or lower the signal. A digest of the protocol: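 HepaRG, 48 h post-plating; serum-free induction medium; cpd 8-pt, 100 uM top, half-log, 0.5% DMSO, duplicate, 48 h. Readout: ABCC2 mRNA by qRT-PCR, norm. ACTB/GAPDH/POLR2A. Bidirectional fit vs DMSO baseline.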

Read-out in assay [19]: Tumor necrosis factor receptor superfamily member 6 (Homo sapiens) (UniProt P25445)
The experiment in a line: LTEA_HepaRG_FAS: Life Technologies and Expression Analysis (LTEA) Assay for Fas cell surface death receptor (FAS) using HepaRG (AID 2283447). The note with it: mRNA level, 48 h; actives raise or lower the signal. A digest of the protocol: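 FAS transcript level was measured by TaqMan qRT-PCR against three housekeeping genes after 48 h chemical exposure. Cells were HepaRG, 0.5% DMSO vehicle, with a top concentration of 100 uM and half-log dilutions over eight points, in duplicate.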

Activity calls are given as the source filed them. How the source made its calls: active means hit-call score of the fitted dose curve at least 0.9, where 1 is the maximum; inactive means score below 0.9.

Fatty acid synthase (Homo sapiens), sequence (P49327 whole entry, looked up): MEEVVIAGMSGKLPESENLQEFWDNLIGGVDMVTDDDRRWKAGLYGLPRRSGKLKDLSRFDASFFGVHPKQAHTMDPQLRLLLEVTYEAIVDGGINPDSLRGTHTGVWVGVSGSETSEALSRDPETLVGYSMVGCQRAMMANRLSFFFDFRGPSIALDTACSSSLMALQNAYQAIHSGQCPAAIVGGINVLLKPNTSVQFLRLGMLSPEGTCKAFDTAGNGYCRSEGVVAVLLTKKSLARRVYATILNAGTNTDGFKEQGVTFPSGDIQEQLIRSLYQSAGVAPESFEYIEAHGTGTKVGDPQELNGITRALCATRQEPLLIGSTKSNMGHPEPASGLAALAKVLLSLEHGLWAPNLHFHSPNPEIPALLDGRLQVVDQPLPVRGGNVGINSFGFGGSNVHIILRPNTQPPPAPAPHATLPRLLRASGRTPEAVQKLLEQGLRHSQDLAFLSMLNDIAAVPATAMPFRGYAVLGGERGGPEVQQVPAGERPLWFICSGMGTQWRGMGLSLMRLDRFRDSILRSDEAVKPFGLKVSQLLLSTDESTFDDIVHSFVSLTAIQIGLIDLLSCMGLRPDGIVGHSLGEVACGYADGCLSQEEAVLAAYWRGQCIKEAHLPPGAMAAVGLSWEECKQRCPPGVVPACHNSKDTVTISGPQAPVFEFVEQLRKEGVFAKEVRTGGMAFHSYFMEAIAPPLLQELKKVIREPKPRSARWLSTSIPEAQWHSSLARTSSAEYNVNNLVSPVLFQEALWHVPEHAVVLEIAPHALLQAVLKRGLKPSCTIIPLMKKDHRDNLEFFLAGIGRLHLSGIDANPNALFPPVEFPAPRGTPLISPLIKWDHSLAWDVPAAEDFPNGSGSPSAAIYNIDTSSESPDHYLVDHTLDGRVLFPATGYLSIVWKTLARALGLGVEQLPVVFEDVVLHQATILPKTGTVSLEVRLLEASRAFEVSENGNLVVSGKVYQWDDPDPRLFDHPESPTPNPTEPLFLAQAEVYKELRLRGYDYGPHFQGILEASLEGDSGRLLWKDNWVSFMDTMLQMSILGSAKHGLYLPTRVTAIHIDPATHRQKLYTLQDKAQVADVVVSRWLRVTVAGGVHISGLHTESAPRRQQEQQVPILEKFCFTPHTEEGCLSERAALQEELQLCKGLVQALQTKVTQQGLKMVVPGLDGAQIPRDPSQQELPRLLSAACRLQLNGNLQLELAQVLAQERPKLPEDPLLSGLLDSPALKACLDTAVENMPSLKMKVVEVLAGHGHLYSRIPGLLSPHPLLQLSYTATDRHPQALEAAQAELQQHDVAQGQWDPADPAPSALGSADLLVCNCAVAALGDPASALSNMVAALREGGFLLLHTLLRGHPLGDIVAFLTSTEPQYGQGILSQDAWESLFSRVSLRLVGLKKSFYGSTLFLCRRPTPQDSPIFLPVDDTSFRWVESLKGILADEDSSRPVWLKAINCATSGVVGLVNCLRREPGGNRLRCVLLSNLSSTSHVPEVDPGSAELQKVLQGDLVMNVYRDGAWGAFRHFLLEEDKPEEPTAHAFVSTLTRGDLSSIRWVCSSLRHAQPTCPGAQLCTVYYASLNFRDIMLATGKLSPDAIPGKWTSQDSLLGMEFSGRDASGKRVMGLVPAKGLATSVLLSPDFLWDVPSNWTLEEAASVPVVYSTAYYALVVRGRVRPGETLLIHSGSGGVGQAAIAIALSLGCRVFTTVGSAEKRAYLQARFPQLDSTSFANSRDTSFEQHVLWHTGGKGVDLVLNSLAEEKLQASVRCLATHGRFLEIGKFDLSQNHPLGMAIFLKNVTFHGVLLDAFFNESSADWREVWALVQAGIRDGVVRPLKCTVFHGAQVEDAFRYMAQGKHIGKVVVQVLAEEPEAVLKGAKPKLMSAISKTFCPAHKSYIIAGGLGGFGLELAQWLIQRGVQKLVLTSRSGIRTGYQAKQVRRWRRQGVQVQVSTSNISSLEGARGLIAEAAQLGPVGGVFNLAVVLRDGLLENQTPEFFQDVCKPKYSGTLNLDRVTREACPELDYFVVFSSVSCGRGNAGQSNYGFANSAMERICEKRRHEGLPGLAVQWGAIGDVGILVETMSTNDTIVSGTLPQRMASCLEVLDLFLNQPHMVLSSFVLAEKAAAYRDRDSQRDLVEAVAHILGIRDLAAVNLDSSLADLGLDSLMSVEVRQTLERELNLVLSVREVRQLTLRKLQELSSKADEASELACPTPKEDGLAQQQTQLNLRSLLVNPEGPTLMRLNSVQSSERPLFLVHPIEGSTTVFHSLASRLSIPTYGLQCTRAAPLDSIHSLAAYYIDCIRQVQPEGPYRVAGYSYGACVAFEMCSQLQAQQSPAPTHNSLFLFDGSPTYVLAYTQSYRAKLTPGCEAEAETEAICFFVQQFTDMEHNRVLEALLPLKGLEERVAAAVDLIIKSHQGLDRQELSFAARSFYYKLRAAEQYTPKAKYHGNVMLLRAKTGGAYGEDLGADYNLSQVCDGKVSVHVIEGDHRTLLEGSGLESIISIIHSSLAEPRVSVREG
Broad substrate specificity ATP-binding cassette transporter ABCG2 (Homo sapiens), sequence (Q9UNQ0 whole entry, looked up): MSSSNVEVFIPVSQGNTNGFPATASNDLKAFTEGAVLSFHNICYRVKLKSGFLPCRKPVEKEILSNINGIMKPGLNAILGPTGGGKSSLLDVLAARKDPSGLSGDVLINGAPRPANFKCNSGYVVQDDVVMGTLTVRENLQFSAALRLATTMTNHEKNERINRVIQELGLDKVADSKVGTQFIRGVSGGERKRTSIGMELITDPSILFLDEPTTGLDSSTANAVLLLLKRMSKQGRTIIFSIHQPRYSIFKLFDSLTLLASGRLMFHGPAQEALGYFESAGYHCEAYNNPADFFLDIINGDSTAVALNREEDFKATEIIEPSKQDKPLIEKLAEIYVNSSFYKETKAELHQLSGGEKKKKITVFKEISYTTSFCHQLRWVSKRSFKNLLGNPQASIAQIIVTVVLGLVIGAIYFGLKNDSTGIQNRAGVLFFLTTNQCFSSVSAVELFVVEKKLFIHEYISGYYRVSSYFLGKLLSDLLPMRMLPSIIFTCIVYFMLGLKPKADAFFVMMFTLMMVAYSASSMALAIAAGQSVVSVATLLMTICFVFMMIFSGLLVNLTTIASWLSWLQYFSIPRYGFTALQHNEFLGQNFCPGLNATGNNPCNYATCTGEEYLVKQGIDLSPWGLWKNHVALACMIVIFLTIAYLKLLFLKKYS

As for `CC(C)(O)c1coc(S(=O)(=O)NC(=O)Nc2c3c(cc4c2CCC4)CCC3)c1`, the AC50 in [1] is 19.4 µM (active); in [8], 50 µM (active); in assay [16], 50 µM (active). Also, the call in [2], in assay [3], in [4], in assay [5], in assay [6] and in assay [7] was inactive. Besides, the molecule was called inactive in assay [9], in [10], in assay [11], in [12], in assay [13] and in assay [14]. Moreover, the call in [15] and in assay [17] was inactive.
`CC[C@H]1CC[C@H](NCc2cc3c(cc2OC)[C@H]2C[C@H]2C(=O)N3C)[C@H](c2ccccc2)N1`: the result in [1], in assay [3], in assay [4], in assay [5], in [6] and in assay [7] was inactive. The molecule was called inactive in assay [10], in assay [11], in assay [12], in assay [13], in [14] and in assay [15]. In addition, the molecule was classed as inactive in assay [16] and in assay [17]. Moreover, the AC50 in assay [2] was 57.7 µM (active); in assay [8], 37.6 µM (active); in [18], 50 µM (active).
`O=c1[nH]c2ccc(S(=O)CCN3CCC(Cc4ccc(F)cc4)CC3)cc2o1` (stereo not drawn): the outcome in [1], in assay [19], in [2], in [3], in assay [4] and in [5] was inactive. For the same molecule, the call in assay [9], in assay [10], in assay [11], in [12], in assay [13] and in assay [14] was inactive. Further, the call in assay [15] and in assay [16] was inactive. Besides, the AC50 is 67.3 µM (active) in assay [6]; 72.9 µM (active) in assay [7]; 59 µM (active) in assay [8]; 50 µM (active) in assay [18]; 50 µM (active) in assay [17].
